Results as given in the supplement of paper PMC6897291.

Tested on: U-2932
Experiment: growth inhibition by drug alone (1 - RLU/untreated control) (fraction); higher = stronger inhibition
Conditions: 177Lu-lilotomab satetraxetan 0 ug/ml
Protocol: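 U-2932 ABC-DLBCL cells were pretreated or not for 18 h with 1 ug/ml 177Lu-lilotomab satetraxetan (600 MBq/mg), washed and seeded (3000 cells/well) on 384-well plates pre-printed with the Selleck Cambridge Cancer Compound library. Viability was read by RealTime-Glo luminescence on days 3-6 after seeding. Effect = 1 - RLU/mean RLU of the 48 untreated no-drug control wells per plate; Bliss score = (M-E)/(1-Fa), with E the expected Bliss-additive effect.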

Compound	growth inhibition by drug alone (10 nM, time (day): 3)	growth inhibition by drug alone (10 nM, time (day): 4)	growth inhibition by drug alone (10 nM, time (day): 5)	growth inhibition by drug alone (10 nM, time (day): 6)	growth inhibition by drug alone (1000 nM, time (day): 3)	growth inhibition by drug alone (1000 nM, time (day): 4)	growth inhibition by drug alone (1000 nM, time (day): 5)	growth inhibition by drug alone (1000 nM, time (day): 6)
CC[C@@H](C(=O)[C@@H](C)[C@@H](O)[C@H](C)[C@@H]1O[C@@H]([C@@H](CC)C(=O)O)CC[C@@H]1C)[C@H]1O[C@]2(C=C[C@@H](O)[C@]3(CC[C@@](C)([C@H]4CC[C@](O)(CC)[C@H](C)O4)O3)O2)[C@H](C)C[C@@H]1C [Salinomycin (Procoxacin)]	0.136	0.115	0.00536	-0.0492	0.311	0.423	0.542	0.721
CC1=C2C[C@H]3[C@@H](CC=C4C[C@@H](O)CC[C@@]43C)[C@@H]2CC[C@]12O[C@@H]1C[C@H](C)CN[C@H]1[C@H]2C [Cyclopamine]	0.097	0.0521	-0.0277	-0.0904	0.00899	0.035	-0.037	-0.267
O=P1(N(CCCl)CCCl)NCCCO1 (stereo not given) [Cyclophosphamide monohydrate]	-0.0368	-0.0191	-0.0185	0.00793	-0.0419	-0.0135	-0.0461	-0.0745
O=C(Oc1ccc([N+](=O)[O-])cc1)N1CCC(C(O)(c2ccc3c(c2)OCO3)c2ccc3c(c2)OCO3)CC1	0.0143	0.0129	-0.0257	-0.105	-0.0233	0.0131	-0.0194	-0.0568
O=C(O)c1nn(Cc2ccc(Cl)cc2Cl)c2ccccc12 [Lonidamine]	0.129	0.0861	0.00199	-0.13	0.0943	0.0942	-0.0767	-0.0595
